Measurements reported in PubChem BioAssay AID2358 (The Scripps Research Institute Molecular Screening Center, 2010).
Hit rate of the full screen: of about 1,900 compounds, about 1,000 (53%) were called active. So high a share suggests a set chosen from earlier hits. The list is a sample of the results. Unmarked numbers belong to inactive results.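 How the source made its calls: active means mean PP1 inhibition above a set limit taken from the earlier primary screen (cut at about 15% in these data); inactive means the rest.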

target: Serine/threonine-protein phosphatase PP1-alpha catalytic subunit (Homo sapiens) (UniProt P62136); test: inhibition of human PP1-alpha enzyme activity – biochemical, fluorescence, OMFP substrate, triplicate, confirmation (AID 2358); details: purified PP1alpha, at 6.7 µM, stronger effect = higher value
Sequence (P62136 whole entry, looked up): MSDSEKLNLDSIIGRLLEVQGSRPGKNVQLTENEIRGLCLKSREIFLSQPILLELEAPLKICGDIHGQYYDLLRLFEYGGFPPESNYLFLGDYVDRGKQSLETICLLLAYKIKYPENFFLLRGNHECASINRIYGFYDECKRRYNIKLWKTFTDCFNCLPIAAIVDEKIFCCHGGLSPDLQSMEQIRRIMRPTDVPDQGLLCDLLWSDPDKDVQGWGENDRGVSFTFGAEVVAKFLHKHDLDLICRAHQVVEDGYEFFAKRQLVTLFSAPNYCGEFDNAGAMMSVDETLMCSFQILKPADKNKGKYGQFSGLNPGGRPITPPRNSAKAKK

| Structure (SMILES) | inhibition |
| --- | --- |
| O=c1[nH]c(CN2CC=C(c3ccccc3)CC2)nc2scc(-c3cccs3)c12 | 19.9% (active) |
| CCOP(=O)(OCC)C(O)c1ccc(OC)cc1OC (stereo not drawn) | -5.49% |
| O=C(O)c1ccccc1NC(=O)C1C2CCC(O2)C1C(=O)O (stereo not drawn) | 13.2% |
